Sm TGR inh: S. mansoni TGR enzyme inhibition | Potency, µM (series often up to 114 µM), usual class: inhibitors | purified TGR, DTNB reduction, TNB absorbance 405 nm | AID 485364 | Q962Y6 | hit rate 3% among 360,000; note: nearly all actives have a fitted effect of over 60% in size
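First, TGR (20 nM dispensed) and NADPH were mixed with compound. Second, a 15 min room-temperature incubation followed. Third, further NADPH and then DTNB were added to start the reaction. Finally, TNB absorbance was monitored kinetically.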
RE007 growth inh: less growth of the S. pombe RE007 Vpr strain | hit rate 0.21% among 360,000 | S. pombe RE007 Vpr strain, BacTiter-Glo ATP luminescence, 24 h | Potency, µM (top dose mostly 92.2 µM), most hits filed as inhibitors; active = well fitted falling curve with a large enough effect; inconclusive = small, poorly fitted or top-dose-only effect; inactive = no such curve, though single readings can be large or run the other way; note: nearly all actives have a fitted effect of over 50% in size
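Fission yeast strain RE007, carrying one chromosomally integrated HIV-1 vpr copy, was seeded at OD 0.01 in PMG+AL medium with 23 nL pinned compound. After 24 h at 30 °C and 99% humidity, viability was read by BacTiter-Glo luminescence.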
TbPYK inhibitor: T. brucei pyruvate kinase inhibition; Q57TT1; TbPYK enzyme, Kinase-Glo Plus ATP luminescence, 45 min; Potency, µM (doses to about 76.8 µM), actives largely listed as inhibitors; hit rate 0.12% among 410,000; note: nearly all actives have a fitted effect of over 50% in size
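ADP (130 uM final) triggers the TbPYK reaction after compound addition; incubation is 45 min at room temperature. Kinase-Glo Plus is then added and luminescence imaged. Normalized data are fitted to concentration-effect curves.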
FMDV antiviral: antivirals against foot and mouth disease virus | Potency, µM (doses to about 57.9 µM), actives largely listed as inhibitors | FMDV antiviral cell-based qHTS | hit rate 1.2% among 410,000; calls by dose curve; tested in HEK293T cells; note: read-out not given here; nearly all actives have a fitted effect of over 45% in size
Giardia FBPA inh: Giardia lamblia aldolase inhibition; A8B2U2; purified Giardia FBPA; Potency, µM (highest dose often 59.6 µM), usual class: inhibitors; hit rate 0.71% among 290,000; note: nearly all actives have a fitted effect of over 55% in size
Target sequence (A8B2U2 whole entry, looked up): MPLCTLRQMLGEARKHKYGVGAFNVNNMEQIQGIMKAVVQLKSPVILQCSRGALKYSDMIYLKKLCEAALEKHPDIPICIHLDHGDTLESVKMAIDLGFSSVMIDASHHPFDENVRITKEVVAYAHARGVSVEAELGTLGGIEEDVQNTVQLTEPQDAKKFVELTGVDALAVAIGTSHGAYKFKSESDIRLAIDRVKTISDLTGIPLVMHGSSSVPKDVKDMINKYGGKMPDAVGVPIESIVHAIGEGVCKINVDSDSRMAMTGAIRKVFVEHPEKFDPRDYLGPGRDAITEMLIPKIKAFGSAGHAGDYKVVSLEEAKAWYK
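Giardia FBPA (40 nM reagent) was preincubated 10 min at RT with compound (up to 57.5 uM final), then substrate plus GAPDH/TPI/NAD/arsenate coupling system with diaphorase/resazurin was added; resorufin fluorescence (525/598 nm) was read after 20 min.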
HCMV antiviral: inhibitors of human cytomegalovirus; hit rate 4.5% among 410,000; AID 1259415; activity change, negative = inhibition, % at 57.5 µM; HFF cells, HCMV-luciferase reporter, 72 h; hits give low values; in the data active = activity change below about -60%; inconclusive = no clear call, values can overlap the other calls; inactive = above about -39%
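Compounds were evaluated in HFFs infected with an HCMV luciferase reporter virus (MOI 1 PFU/cell). Luciferase in lysates collected 72 h post infection served as the replication measure.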
Hits are given with their value; - = inactive; ? = inconclusive; . = no result given; + = active, no number; [ ] = remark or other dose. Compounds with a hit are over-represented: about 7.7% of the library has one in this group of screens. Unless noted, calls come from the whole dose curve; as a rule, active = well fitted curve in the direction sought with a large enough effect; inconclusive = small, poorly fitted or top-dose-only effect, or another doubt; inactive = no such curve, though single readings can be large; an effect the other way counts as inactive or inconclusive.

SMILES	Sm TGR inh	RE007 growth inh	TbPYK inhibitor	FMDV antiviral	Giardia FBPA inh	HCMV antiviral
COc1ccccc1-c1nccc(NCc2cccnc2)n1	.	.	.	-	-	.
CC1(C)CC(=O)C(c2c[nH]c3ccccc23)C(=O)C1	20µM	-	-	-	-	-
COc1ccc(OC)c(-c2nnc3n2N=C(c2ccc(OC)c(OC4CCCC4)c2)CS3)c1	.	.	-	?	.	-88
CCOC(=O)c1ccc(N2C(=O)c3n[nH]c(C)c3C2c2ccc(C(C)(C)C)cc2)cc1 (stereo not given)	-	.	-	-	.	-
Cc1ccc(Nc2c3c(nc4nncn24)CCC3)c(C)c1	-	.	-	-	.	-
OC1CCC(Nc2nccc3[nH]c(-c4cccc(C(F)(F)F)c4)nc23)CC1 (stereo not given)	.	.	.	.	.	-
COc1cc2c(c(OC)c1OC)-c1ccc(SC)c(=O)cc1C(NC(=O)c1ccccc1)CC2 (stereo not given)	.	-	-	-	.	-63.4
Cc1ccc(-n2nc3cc(C)c(NC(=S)NC(=O)/C=C/c4ccco4)cc3n2)cc1	-	-	-	-	-	-
O=C(C[n+]1ccc(/C=C/c2ccccc2)cc1)c1ccc2c(c1)OCCO2	-	-	-	-	-	-83
Nc1nc(Nc2ccccc2)sc1C(=O)c1ccccc1	-	-	-	-	-	-88
Cc1ccc(C)c(NC(=O)n2ncc3cc(Cl)ccc32)c1	-	.	-	-	.	-
COc1c2ccccc2c(OC)c2ccccc12	-	-	-	-	-	-64
CCc1cccc(CC)c1N1C(=O)COCC1=O	.	-	-	-	.	-62
Cc1cc(C)cc(NC(=O)c2ccccc2CC[N+](=O)[O-])c1	40µM	-	-	-	-	-
COc1ccccc1-n1cc2ccc([N+](=O)[O-])cc2n1	.	-	-	-	.	-
CCOC(=O)c1c(-c2ccc(C)o2)csc1NC(=O)CSc1nnnn1-c1ccccc1	5.62µM	-	?	.	-	-
CC(C)Cn1cc(C(=O)N2CCN(c3cccc(Cl)c3)CC2)c2c3ccccc3n(C)c2c1=O	-	.	-	-	.	?
CC(C)c1cnc2c(c1SCC(=O)N1CCCCC1)c(=O)n(C)c(=O)n2C	-	.	?	-	.	-
N#Cc1ccc(-c2csc(NC(=O)c3ccc(S(=O)(=O)N4CCc5ccccc5C4)cc3)n2)cc1	-	-	-	-	-	-
CCOc1ccc(CNC(=O)c2ccc(NC(=O)N3CCSc4ncccc43)cc2)cc1OC	-	.	-[15.4 µM]	-	.	-
C(=N\N=C\c1ccccn1)/c1ccccn1	-	-	-	-	-	-
Cc1cccc(/C(N)=N/OC(=O)c2ccc3c(c2)OCO3)c1	-	35µM	?	-	-	-
O=c1c(CCc2ccccc2)nc2cnc(N3CCOCC3)nc2n1-c1ccccc1	.	.	.	-	-	.
Cc1ccccc1NC(=O)c1cccc2c(=O)c3c([nH]c12)CCCC3	-	.	-	-	.	-
CCN(CC)S(=O)(=O)c1ccc(NC(=O)c2ccc(OCC3CCCO3)cc2)cc1 (stereo not given)	-	-	-	28µM	.	-90
SMILES	Sm TGR inh	RE007 growth inh	TbPYK inhibitor	FMDV antiviral	Giardia FBPA inh	HCMV antiviral
O=S(=O)(c1ccccc1)c1ccc(C(F)(F)F)cn1	14.1µM	-	-	-	-	-
O=C(Nc1ccc([N+](=O)[O-])cc1)N1CCCCCC1	-	-	-	-	-	-
COc1ccc(C(=O)O/N=C(\N)c2ccccc2)c(OC)c1	-	?	-	-	-	-77.7
Cc1cc2ccccn2c1C(=O)c1ccc(F)cc1	-	-	-	-	-	-
O=C(NCc1ccco1)/C(=C/C=C\c1ccccc1)NC(=O)c1ccc(Br)o1	-	.	-	-	-	-69.1
Cc1cc(N2CCN(c3ccccc3)CC2)nc(-c2ccccc2)n1	-	-	-	-	-	-
Cc1ncc(CN2CCCC(C(=O)Nc3ccc(-c4cscn4)cc3)C2)cn1 (stereo not given)	-	-	-	-	.	-
CC1O[C@@H](O[C@@H]2C(O)C[C@H](O[C@@H]3C(O)C[C@@H](OC4CC[C@@]5(C)C6CC[C@]7(C)C(C8=CC(=O)OC8)CC[C@@]7(O)C6CC[C@@H]5C4)OC3C)OC2C)CC(O)[C@H]1O (stereo not given in full)	.	.	.	-	-	.
O=C(CSc1nnc(-c2ccc(F)cc2)o1)Nc1ccc(S(=O)(=O)N2CCCC2)cc1	-	-	-	-	-	-
O=C(/C=C/c1ccccc1)Nc1cccc(C(=O)N2CCCCC2)c1	.	-	-	-	.	-
CCCCCCCCCCCCC[N+](C)(C)Cc1ccccc1	.	.	.	28µM	-	.
O=C(Cc1ccsc1)NNC(=O)c1ccccc1O	-	-	-	-	.	-61
CCOc1ccc(NC(=O)c2cnn3c2NC(c2ccccc2)=CC3c2cccc(OC)c2OC)cc1 (stereo not given)	-	.	-	-	.	-
COc1cc(Cl)c(C)cc1NC(=O)Cn1cc(S(=O)(=O)N2CCC(C)CC2)c2ccccc2c1=O	-	.	-	-	.	-
CC(C)CNCC(=O)N1c2ccccc2Sc2ccccc21	-	-	-	-	?	-71
CCOC(=O)c1nc(S(C)(=O)=O)ncc1N1CCOCC1	-	-	-	.	-	-
O=C(NC1CCS(=O)(=O)C1)Oc1ccc(Cl)cc1 (stereo not given)	-	-	-	-	-	-106.4
N#CC1=C(N)OC2=C(CC/C2=C\c2ccc(F)cc2)C1c1ccc(F)cc1 (stereo not given)	25µM	.	.	.	-	.
COc1ccc(-c2cc3nc(C)n(N)c(=O)c3s2)cc1	-	11µM	?	7.9µM	-	-
Nc1cc(-c2cccc(F)c2)nn1S(=O)(=O)c1cccc2nsnc12	-	-	-	-	-	-101
O=C(CCNc1ccc(F)cc1)c1cc2ccccc2o1	0.32µM	?	-	-	-	-
COc1cc(OC)c2c(-c3cccc(-c4ccc(OC)c(F)c4)c3)cc(=O)oc2c1	.	-	-	-	-	-68
Cc1nn(S(=O)(=O)c2ccc(C(C)(C)C)cc2)c(C)c1S(=O)(=O)N1CCC(C)CC1	-	.	-	-	.	-
Cc1oc(-c2ccc(Cl)cc2)nc1CS(=O)CC(=O)NCCCN1CCOCC1 (stereo not given)	-	-	-	-	.	-
Cc1ccc(C(=O)NCCc2cccs2)cc1	-	-	-	-	-	-61
CC(/C=N/NC(=O)Cc1cccs1)=C\c1ccco1	?	-[3.69 µM]	.	-	-	-
CC(=O)Nc1ccc(S(=O)(=O)NC2=C(N3CCN(C)CC3)C(=O)c3ccccc3C2=O)cc1	?	-	-	-	0.708µM	-
O=C(NC(=S)Nc1ccc(-c2ccccc2)cc1)c1ccccc1	.	?	-	-	.	-

Screening data from PubChem BioAssay.
